PubChem BioAssay AID2629 (Broad Institute, 2010)
In all, about 320,000 compounds went through this assay and about 1,900 (0.59%) were called active. Cut-off read from the data, not from the text of the source: active = inhibition mostly above about 10% (no sharp cut-off); inactive = mostly below about 6.7%. This excerpt belongs to a sample that is enriched for actives.

Molecular target: Protein LANA1 (Human herpesvirus 8 type P (isolate GK18)) (UniProt Q9QR71)
Assay: blockers of LANA interaction with H2A/H2B – biochemical, FP readout, HTS, primary screen (AID 2629)
Details: cell-free LANA-H2A/H2B peptide, fluorescence polarization, hits give high values, concentration not given here

Chain of Protein LANA1 (Human herpesvirus 8 type P (isolate GK18)) (Q9QR71 whole entry, looked up): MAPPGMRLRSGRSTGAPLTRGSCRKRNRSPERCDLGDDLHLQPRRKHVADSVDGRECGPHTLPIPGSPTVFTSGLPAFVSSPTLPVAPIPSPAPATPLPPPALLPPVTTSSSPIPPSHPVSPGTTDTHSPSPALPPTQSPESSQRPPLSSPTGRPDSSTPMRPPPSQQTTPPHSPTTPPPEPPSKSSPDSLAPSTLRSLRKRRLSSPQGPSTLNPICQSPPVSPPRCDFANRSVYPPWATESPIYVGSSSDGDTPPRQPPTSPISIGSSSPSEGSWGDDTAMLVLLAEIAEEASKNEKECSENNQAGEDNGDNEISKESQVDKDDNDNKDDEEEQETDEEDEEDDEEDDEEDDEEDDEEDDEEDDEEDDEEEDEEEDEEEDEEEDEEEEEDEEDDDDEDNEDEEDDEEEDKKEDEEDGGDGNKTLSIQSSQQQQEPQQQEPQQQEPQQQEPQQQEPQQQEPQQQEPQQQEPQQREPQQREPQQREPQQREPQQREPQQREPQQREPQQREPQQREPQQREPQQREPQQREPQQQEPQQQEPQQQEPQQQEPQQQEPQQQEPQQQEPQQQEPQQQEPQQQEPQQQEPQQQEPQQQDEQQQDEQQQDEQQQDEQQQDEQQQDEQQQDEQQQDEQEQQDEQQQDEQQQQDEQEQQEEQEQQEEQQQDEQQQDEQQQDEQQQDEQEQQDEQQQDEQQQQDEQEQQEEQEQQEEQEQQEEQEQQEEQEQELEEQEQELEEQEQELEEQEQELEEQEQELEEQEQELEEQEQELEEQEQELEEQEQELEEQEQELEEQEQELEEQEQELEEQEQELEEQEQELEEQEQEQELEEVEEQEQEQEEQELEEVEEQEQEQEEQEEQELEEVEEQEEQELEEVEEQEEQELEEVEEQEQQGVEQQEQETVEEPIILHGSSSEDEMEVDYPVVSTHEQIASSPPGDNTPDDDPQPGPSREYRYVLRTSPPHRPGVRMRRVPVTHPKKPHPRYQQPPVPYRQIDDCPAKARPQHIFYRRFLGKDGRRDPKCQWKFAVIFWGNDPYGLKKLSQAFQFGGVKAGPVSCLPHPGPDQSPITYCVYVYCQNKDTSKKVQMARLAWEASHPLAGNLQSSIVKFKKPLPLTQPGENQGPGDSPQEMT

inhibition, active:
CC1=NN(C(=O)c2ccc(Br)cc2)C(O)(c2ccccc2)C1 (centres undefined) 15.6%
COc1cccc(NC(=O)CN(C)C(=O)c2cc(C3CC3)nn2-c2ccccc2)c1 559% [above what the read-out allows, likely interference]
CCOC(=O)c1[nH]c2ccc(OC)cc2c1NC(=O)CCN1CCN(Cc2ccccc2)CC1 38.6%
O=C(Nc1nnc(-c2ccccc2)o1)c1cc(-c2cccs2)nc2ccccc12 14.9%
Cc1nn(C)cc1N1C(=O)c2cccc3c(N)ccc(c23)C1=O 101%
COCc1ccc(C(=O)N2CCc3c([nH]c4ccccc34)C2c2ccccn2)s1 (centres undefined) 183%
COc1ccc(NC(=O)CSc2nc(N)c(-c3ccccc3)c(=O)[nH]2)cc1 12.1%
O=C(NCCc1ccc(C(F)(F)F)cc1)c1ccc2c(c1)OCO2 16.2%
Cc1ccc(C(=O)COC(=O)c2cccc(N3C(=O)c4c(C)nc5ccccc5c4C3=O)c2)cc1C 14.6%
COc1ccc(C)cc1Nc1nc(-c2c(C)[nH]c3ccccc23)cs1 39.5%
CCCC1C(c2ccccc2)C(C#N)(C#N)C2(C#N)CC1(N)NC2=O (centres undefined) 182%
O=C(Nc1ccccn1)C1CCN(S(=O)(=O)c2ccc3c(c2)OCCO3)CC1 35.5%
COc1ccc(-c2onc3ccc(C(C)=O)cc23)cc1 26.3%
O=C(CNC(=O)OCc1ccccc1)Oc1cc2oc(=O)cc(-c3ccccc3)c2cc1Cl 22.2%
COCCCNC(=S)N(CCN(C)C)Cc1cc2cc3c(cc2[nH]c1=O)OCCO3 9.12%
COc1ccc(NC(=O)CCCN2C(=O)C(c3ccccc3)Oc3cccnc32)cc1 (centres undefined) 12.5%
N#CC1=C(SCc2ccccc2)NC(=O)C(C#N)C12CCCC2 (centres undefined) 15%

inhibition, inactive:
CCC1=C(OC(=O)N(CC)CC)N2C(=O)OC(=NCCc3c[nH]c4ccccc34)[C@]2(C)[C@H]2C1=CC[C@H]1C(=O)N(CC)C(=O)[C@H]12 1.67%
O=C(CSc1nnc(-c2ccccc2O)o1)NC1CCCCC1 3.2%
Cc1ccc(NC(=O)C(C)Sc2nnc(C3CC3)n2C2CC2)cc1S(=O)(=O)N1CCOCC1 (centres undefined) -1.97%
CCC(C)[C@H](NC(=O)N1c2ccccc2NC(=O)[C@@H]1C(C)C)C(=O)N[C@@H](Cc1ccccc1)C(=O)O (some centres undefined) 0.386%
Cc1noc(C)c1NC(=O)Nc1cccc2c1O[C@H](CN(C)S(=O)(=O)c1c(C)noc1C)[C@@H](C)CN([C@H](C)CO)C2=O -5.54%
CN(C)S(=O)(=O)c1ccc(NC(=O)COC(=O)Cn2[nH]c(=O)c3ccccc3c2=O)cc1 3.02%
Cc1ccc2c(c1)N(C(=O)CCC(=O)NCc1cccnc1)CCO2 -4.82%
COc1ccc(C2N=C(N)N=C(N)N2c2ccccc2)cc1OC (centres undefined) -6.16%
CN(c1ccccc1)S(=O)(=O)c1ccc(Cl)c(C(=O)OCC(=O)NCc2ccco2)c1 -3.84%
COC(=O)CNS(=O)(=O)c1ccc(Cc2ccc(S(=O)(=O)NCC(=O)OC)cc2)cc1 5.82%
CC(=O)NCC(=O)N1CCCC(C(=O)c2ccc3c4c(cccc24)CC3)C1 (centres undefined) -1.06%
COc1ccc(NC(=O)C2CCCN(S(=O)(=O)c3cccc4cccnc34)C2)cc1 (centres undefined) -2.43%
COc1ccc(-c2nc(N)sc2C2(O)C(=O)Nc3c(Br)cc(F)cc32)cc1OC (centres undefined) -10.7%
CC1=C(C(=O)OCc2ccccc2)C(c2ccco2)n2ncnc2N1 (centres undefined) -3.53%
O=C(CN1CCCC1)Nc1sc2c(c1C(=O)Nc1ccccc1)CCCC2 -9.6%
O=C(c1cn2ccccc2n1)N1CCc2c([nH]c3ccccc23)C1c1ccccn1 (centres undefined) 2.75%
COC(=O)Cc1csc(/N=C/c2c(O)n(-c3cccc(C(F)(F)F)c3)c(=O)c3ccccc23)n1 -3.9%
Cc1cc(Nc2ccc(Br)cc2)nc2ccccc12 -0.269%
COc1ccc(OCC(=O)Nc2cc(C)c(Cl)cc2OC)c([N+](=O)[O-])c1 3%
Cc1cccnc1NC(=O)Cn1c(=O)oc2ccccc21 10.8%
COc1ccc(C2=CC(c3cccc(OC)c3)n3nnnc3N2)cc1 (centres undefined) -1.03%
Cc1cccn2c(CN(C)C3CCCc4ccccc43)c(C(=O)N3CCOCC3)nc12 (centres undefined) 3.32%
COc1ccc(C(=O)NC2CC2)cc1OC1CCN(Cc2cnn(C)c2)CC1 2.53%
O=S(=O)(Nc1ccccc1N1CCOCC1)c1ccc(Cl)s1 4.05%
O=C(/C=C/c1ccc(F)cc1)NC(=S)NNC(=O)c1cccnc1 1%
Cc1cc(Nc2cc(N3CCN(C)CC3)nc(Sc3ccc(NC(=O)C4CC4)cc3)n2)n[nH]1 1.71%
CC(C)C(=O)NC(NC(=S)NC1CCS(=O)(=O)C1)C(Cl)(Cl)Cl (centres undefined) 5.16%
CC(C)Oc1ccc(Oc2ccc(C(F)(F)F)cn2)cc1 0.437%
O=C1CN(c2nc(-c3ccccc3)c3cc(Br)ccc3n2)c2ccccc2N1 -7.77%
COc1ccc(NC(=O)Nc2ccc3c(c2)C(=O)N([C@H](C)CO)C[C@H](C)[C@@H](CN(C)C(=O)Nc2ccc4c(c2)OCO4)O3)cc1 1.05%
COc1cc(N2C(=O)c3ccccc3C2=O)c(Cl)cc1C(=O)OCC(=O)N1CCOCC1 2.7%
COc1ccc(C)cc1S(=O)(=O)N(CC(=O)Nc1cccc([N+](=O)[O-])c1)c1ccc(C)cc1 -2.08%
O=C(CN1CCN(c2ccccc2O)CC1)NC(=O)NCc1ccccc1 2.65%
COc1ccc(OC)c(NC(=O)CSc2nc(N)c(-c3ccccc3)c(=O)[nH]2)c1 4.91%
Cc1cc(NC(=O)CN2C(=O)NC(CC(C)C)C2=O)no1 (centres undefined) -2.81%
CCOC(=O)N1CCN(C(=O)Cn2cnc3ccccc3c2=O)CC1 3%
COc1ccc(C2C(C(C)=O)=C(O)C(=O)N2Cc2cccnc2)cc1 (centres undefined) 0.519%
C=CCc1cccc2cc(C(=O)OCC)c(=O)oc12 -5.34%
O=C1C2(c3ccccc3)CN(CCCO)CC1(c1ccccc1)CN(CCCO)C2 1.07%
Cc1nnc(NC2=NCCCCC2)o1 4.02%
CN(Cc1ccccc1)C(=O)C1CCCN(c2ncnc3c2nc2n3CCCCC2)C1 (centres undefined) -6.07%
CC(=O)n1cc([C@@H]2C=C(C(=O)N3CCN(Cc4ccc5c(c4)OCO5)CC3)O[C@H](OCc3ccc(CO)cc3)C2)c2ccccc21 1.33%
COc1ccc(C(=O)OCC(=O)NCCCc2ccccc2)cc1OC -0.725%
COc1ccc([N+](=O)[O-])cc1N(CC(O)CN(CC(C)C)CC(C)C)S(=O)(=O)c1ccc(C)cc1 (centres undefined) 1.46%
COc1ccc(C(=O)COC(=O)C(O)c2ccccc2)c(OC)c1 (centres undefined) -6.19%
O=C(CSc1nc2ccccc2c(=O)n1-c1ccccc1F)N1CCOCC1 -5.04%
CCCCSc1[nH]c(=O)c(C(=O)OCC)cc1C#N 3.53%
Cc1nnc(SC(C(=O)c2ccccc2)c2ccccc2)[nH]c1=O (centres undefined) -2.85%
COc1ccc(C)cc1NC(=O)CNCc1cccs1 0.209%
Cc1cccc(C)c1NC(=O)C1(N(C(=O)c2ccccn2)c2ccc(O)cc2)CCCCC1 -0.134%
C=C(C)CNC(=S)/N=c1\scc(C)n1CC 3.02%
Cc1ccc2c(c1)N(CC(=O)NCCCN1CCCCC1)C(=O)c1cccnc1O2 3.43%
FC(F)(F)c1nnc2c3ccccc3c(Cl)nn12 8.62%
Cc1ccc(S(=O)(=O)N2CCN(C(=O)c3ccccc3-c3nc4ccccc4s3)CC2)c(C)c1 5.83%
CC1(C)CCc2nc(SCc3ccccc3)c(C#N)cc2C1 -3.11%
CS(=O)(=O)N(Cc1ccccc1Cl)c1ccc(C(=O)NCc2cccnc2)cc1 3.45%
O=C1COc2ccc(C(=O)COC(=O)C3CC(O)CN3S(=O)(=O)c3ccc(Cl)cc3)cc2N1 (centres undefined) -4.73%
COc1ccccc1Oc1ccc(S(=O)(=O)Nc2cccnc2)cc1 2.24%
C=CCC[C@@H](Cc1ccc(F)cc1)C(=O)OC[C@H](Cc1c[nH]c2ccccc12)NC(=O)[C@@H](CC=C)CC(=O)N(CCO)Cc1ccccc1 3.67%
CCOc1c2ccc(C(=O)NCc3ccc(OC(F)(F)F)cc3)cc2nn1C -0.924%
Cc1cc(C=O)c(C)n1-c1ccc(NC2CCCCC2)c([N+](=O)[O-])c1 5.17%
O=C(NCc1ccco1)/C(=C\c1cccc([N+](=O)[O-])c1)NC(=O)c1ccco1 -1.25%
CCOC(=O)N1CCN(CC(=O)Nc2ccc(F)cc2)CC1 -4.74%
CCCCc1cc2c(s1)CCCC/C2=N/O -0.97%
COc1ccc(NC(=O)C2CCCN(S(=O)(=O)c3cccc4cccnc34)C2)cc1OC (centres undefined) 2.61%
O=C(OCC(=O)N1CCOCC1)c1ccc2ccccc2c1 -0.101%
COc1cc(OC)c(OC)cc1CN1CCN(C(=O)c2cccc3ccccc23)CC1 0.329%
Cc1cccc(N2CC(C)Cn3c2nc2c3c(=O)n(CC(=O)OCc3ccccc3)c(=O)n2C)c1 (centres undefined) 0.536%
CCc1ccccc1NC(=O)CN(C)C(=O)c1cc(C2CC2)nn1-c1ccccc1 -3.11%
COCCCNC(=O)Cc1ccc(-n2c(C)nc3cccnc32)cc1 -0.715%
NC(=O)C[n+]1cccc(C(N)=O)c1 -3.37%
O=C(CCCOc1ccccc1)NNC(=O)c1ccc(Cl)cc1 3.13%
